Most compounds without a hit are left out; they make up all but 0.84% or so of the library.
NCOA3 inh: inhibits human SRC3 coactivator | Q9Y6Q9 | HEK293 GAL4-SRC3 luciferase reporter, luminescence | inhibition, % at 3.6 µM | actives 0.17% (n = 360,000);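 active means inhibition above a per-campaign cutoff, the mean of all compounds plus 3 SD, cut at about 60% in these data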;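 further: 0% = DMSO-treated cells and 100% = gossypol-treated cells at 36 µM; higher means less SRC3-driven luciferase light from the GAL4 reporter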
NCOA1 inh: inhibitors of human steroid receptor coactivator 1 (SRC1). actives 0.12% (n = 360,000). HEK293 GAL4-SRC1 luciferase reporter, luminescence. AID 588354. inhibition, % at 3.6 µM. Q15788;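 active means inhibition above the campaign mean plus 3 SD, with each screening campaign given its own cutoff, cut at about 60% in these data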;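 further: 0% = DMSO treated cells and 100% = gossypol at 36 µM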
SRC2 inh: human SRC2 (NCOA2) inhibition; actives 0.17% (n = 370,000); inhibition, % at 9 µM; AID 651957; Q15596; HEK293 GAL4-SRC2 luciferase reporter, luminescence;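 active means inhibition above the mean inhibition of all tested compounds plus 3 SD, set per campaign, cut at about 52% in these data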;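 further: 0% = DMSO treated cells and 100% = cells given Gossypol at 36 µM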
COUP-TFII inh: NR2F2 (human) inhibition, primary screen | P24468 | HEK293T NGFI-A luciferase reporter, luminescence | inhibition, % at 8.6 µM | actives 0.7% (n = 370,000) | AID 686940;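 active means inhibition above a per-plate cutoff, mean inhibition of test wells between control levels plus 3 SD, cut at about 38% in these data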;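 further: cells cotransfected with COUP-TFII expression vector driving the NGFI-A reporter; 0% = median of COUP-TF2 test wells and 100% = reporter-only cells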
Target sequence (P24468 whole entry, looked up): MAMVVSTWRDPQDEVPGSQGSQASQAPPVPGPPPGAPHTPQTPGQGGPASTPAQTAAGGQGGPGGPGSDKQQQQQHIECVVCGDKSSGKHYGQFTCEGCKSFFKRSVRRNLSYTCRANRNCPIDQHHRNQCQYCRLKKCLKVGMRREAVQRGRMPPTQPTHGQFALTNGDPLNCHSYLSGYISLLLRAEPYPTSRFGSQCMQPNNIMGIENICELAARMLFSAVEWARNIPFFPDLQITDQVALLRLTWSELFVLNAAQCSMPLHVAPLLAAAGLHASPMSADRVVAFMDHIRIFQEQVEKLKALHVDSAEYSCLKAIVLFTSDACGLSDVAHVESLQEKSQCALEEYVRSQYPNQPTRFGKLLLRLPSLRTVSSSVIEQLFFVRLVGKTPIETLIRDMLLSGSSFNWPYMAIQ
NR5A2 inv ag: NR5A2 inverse agonism in reporter assay. inhibition, % at 3.6 µM. actives 0.13% (n = 360,000). HEK293T StAR-luciferase reporter, LRH-1 transfected, 24 h. AID 602396. O00482;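 active means inhibition above the mean inhibition of all tested compounds plus 3 SD, cut at about 73% in these data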;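 further: 0% = DMSO wells and 100% = reporter-only cells lacking LRH-1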
Gal4-VP16 ctr: counter-screen for COUP-TFII antagonists: inhibitors of VP16; shares compounds with COUP-TFII inh; HEK293 Gal4-VP16 luciferase reporter, luminescence; inhibition, % at 8.5 µM; actives 25% (n = 2,500); AID 687007; in the data active means inhibition above about 13%
NR2F2 inh conf: confirmation of human COUP-TFII (NR2F2) inhibitors. actives 45% (n = 2,500). inhibition, % at 8.5 µM. HEK293 NGFI-A luciferase reporter, luminescence. AID 687008. shares compounds with COUP-TFII inh;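 active means mean inhibition over three repeats above a set limit taken from the earlier primary screen, cut at about 38% in these data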;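 further: 100% = cells given the luciferase reporter alone without the COUP-TF2 vector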
Active calls of the source: *; . = no result given.

SMILES | NCOA3 inh | NCOA1 inh | SRC2 inh | COUP-TFII inh | NR5A2 inv ag | Gal4-VP16 ctr | NR2F2 inh conf
CCCCN(CCCNC(=O)c1ccc2c(c1)NC(=O)CN2C)c1ccccc1 | -2 | 5 | 13 | 45* | -15 | 8 | 14
CCOc1ccccc1NC(=O)C(NCC1CCCCC1)c1ccccc1 (centres undefined) | 17 | 1 | 15 | 11 | 7 | . | .
COc1ccc(-c2ccc3c(n2)CCCN3S(=O)(=O)c2ccc(C(F)(F)F)cc2)cc1 | . | . | -28 | -8 | . | . | .
C/C(=N\NC(N)=S)C1C2C3CC4C5CC(C42)C1C53 (centres undefined) | 39 | 21 | 31 | 57* | 29 | 11 | 43*
Fc1cccc(-c2cc3nc(-c4ccccc4)cc(N4CCC5(CC4)OCCO5)n3n2)c1 | 0 | -6 | 17 | -4 | 1 | . | .
COC(=O)C12OCC34C(CC5C(C)=C(O)C(=O)CC5(C)C3C(O)C1O)OC(=O)C(OC(=O)C=C(C)C)C24 (centres undefined) | 94* | 96* | 83* | 93* | 97* | 12 | 86*
CN(C)S(=O)(=O)N1CCC(Oc2cccc(C(=O)NC3CCCCCC3)c2)CC1 | 11 | 18 | 24 | 63* | 39 | 5 | 66*
O=C(c1ccc(CSc2nc3ccncc3[nH]2)cc1)N1CCN(c2cccc(Cl)c2)CC1 | 3 | 18 | 7 | 78* | 10 | 12 | 51*
CC(C)(C)NCC(=Cc1ccccc1)C(=O)c1ccccc1 | 56 | 51 | 68* | 72* | 82* | 48* | 80*
O=C(Nc1ccc(-c2nc3ccccc3s2)cc1)c1cc(-n2cnnc2)ccc1Cl | -4 | -16 | -24 | 70* | 25 | -16 | 52*
FC(F)(F)c1ccc(C2NCCc3sccc32)cc1 (centres undefined) | -13 | -38 | -4 | -9 | -38 | . | .
COc1ccc(/C=C2\SC(=O)N(CCCC(=O)Nc3ccc(C(=O)O)cc3)C2=O)cc1 | 73* | 73* | 91* | 98* | 74* | 83* | 96*
NC(=O)c1cccc(-c2noc(-c3ccccc3F)n2)c1 | 15 | -4 | 13 | 58* | 12 | 22* | 34
O=C(NCc1ccccc1)[C@@H]1CCCN1C(=O)[C@H]1CCCN1C(=O)c1cccc(F)c1 | . | . | -14 | 13 | . | . | .
COC(=O)C(C)NC(=O)C12CC3CC(C1)CC(c1ccc(C)cc1)(C3)C2 (centres undefined) | 2 | 26 | 12 | -12 | 13 | . | .
O=S(=O)(/C(=C/c1ccc(C(F)(F)F)cc1)c1nc2ccccc2[nH]1)c1ccccc1 | 55 | -19 | 48 | 49* | 2 | 67* | 62*
CCOC(=O)[C@]12CCCC=C1N(Cc1cccc3ccccc13)C(=O)[C@H](CC(=O)NCC1CCCCC1)C2 | . | . | -21 | -17 | -3 | . | .
COc1ccc(S[C@]2(C(=O)N(C)C)CC(=O)N(C(=O)CCc3ccccc3)[C@@H]2c2ccc(OC)cc2)cc1 | . | . | 22 | 28 | . | . | .
CN(C(=O)c1cccc(NC(=O)Cc2ccc(NC(=O)C3CCCN(C(=O)CCc4ccccc4)C3)cc2)c1)C1CC1 (centres undefined) | 2 | 12 | 8 | 10 | 17 | . | .
CCOC(=O)Cc1csc(NC(=O)/C=C/c2ccc(Br)o2)n1 | -11 | -12 | 10 | 28 | -18 | . | .
Cc1ccc(-c2nnc(SCC(=O)Nc3ccccc3F)o2)cc1 | 9 | 33 | 62* | 64* | 32 | 24* | 40*
COc1ccc(S(=O)(=O)N(CC(C)C)C2CCS(=O)(=O)C2)cc1OC (centres undefined) | 6 | 1 | 0 | 3 | 11 | . | .
CCC(=O)NC(c1ccc(Cl)cc1Cl)c1ccc2cccnc2c1O (centres undefined) | 56 | 27 | 16 | -16 | 65 | . | .
FC(F)(F)c1ccc(Cl)c(CN2CCN(c3ncc(Cc4ccccc4)cn3)CC2)c1 | . | . | 27 | 1 | . | . | .
O=C(Nc1ccc(S(=O)(=O)N2CCCC2)cc1)c1ccc(OCC2CCCO2)cc1 (centres undefined) | -5 | -16 | 22 | 38* | 24 | -2 | 17
SMILES | NCOA3 inh | NCOA1 inh | SRC2 inh | COUP-TFII inh | NR5A2 inv ag | Gal4-VP16 ctr | NR2F2 inh conf
CCN1/C(=C/c2ccc3ccccc3[n+]2CCCS(=O)(=O)[O-])C=Cc2cc(C)ccc21 | -15 | 3 | -14 | -2 | 1 | . | .
Cc1ccc(NC(=O)/C=C/c2ccc(S(=O)(=O)N3CCOCC3)cc2)cc1S(=O)(=O)N(C)C | 8 | 9 | 30 | 49* | 22 | 6 | 44*
O=S(=O)(c1ccccc1C(F)(F)F)N1CCN(c2ncnc3sccc23)CC1 | 0 | 11 | 25 | 15 | -21 | . | .
O=C(Nc1ccc(Cl)c(S(=O)(=O)N2CCOCC2)c1)c1ccc(Cl)nc1 | 0 | 18 | -2 | 44* | 13 | 3 | 16
Oc1cccc2ccc(Nc3ccccn3)nc12 | 39 | -5 | -8 | 39* | 24 | -2 | 29
O=C(c1ccccc1)c1ccc(Cn2cc(-c3ccccc3)nn2)cc1 | -21 | -7 | 0 | 38* | -12 | -79 | 10
C=CCN(CC=C)CC(=O)Nn1c(C)ccc1C | 0 | 13 | 19 | 11 | 5 | . | .
COc1ccccc1CN1CCNC(=O)C1CC(=O)N(C)Cc1ccon1 (centres undefined) | 17 | 10 | 5 | 8 | 10 | . | .
O=C(Nc1ccc(Cl)c(S(=O)(=O)N2CCOCC2)c1)c1ccc2c(c1)OCCO2 | 16 | -3 | 7 | 28 | -9 | . | .
CCOC(=O)c1ccc(NC(=O)COc2ccc(S(=O)(=O)NC(C)CC)cc2)cc1 (centres undefined) | -4 | 4 | -1 | 47* | 15 | 0 | 26
COc1ccc(Cl)cc1C(=O)CSc1nnnn1C1CCCC1 | -13 | 4 | -32 | -5 | 6 | . | .
Cc1ccccc1C(=O)N1CCN(c2ccc(NC(=S)NC(=O)c3ccco3)cc2)CC1 | 24 | -8 | 23 | 46* | 23 | -8 | 18
C[C@H](O)[C@@H]1CN2CCc3c([nH]c4ccccc34)[C@@H]2C[C@@H]1N(C)CC1CCCCC1 | . | . | 9 | 11 | . | . | .
COCCN(C(=O)CCl)C(C(=O)NC1CCCCC1)c1ccccc1C (centres undefined) | 59 | 22 | 54* | -12 | 28 | . | .
Cc1cccc(OCC(=O)Nc2ccc(N3CCN(C(=O)c4ccco4)CC3)cc2)c1 | 23 | -24 | 2 | 64* | 20 | 1 | 34
CCc1ccc(/C=C2/SC(=S)N(CCC(=O)NCCCN3CCOCC3)C2=O)cc1 | -6 | -51 | -27 | -1 | -6 | . | .
Cc1ccc(C2CC(C(F)(F)F)n3nc(C(=O)NCc4c(C)nn(C)c4C)c(Cl)c3N2)cc1 (centres undefined) | 33 | 26 | 21 | 45* | 23 | 0 | 23

Bioassay records deposited in PubChem BioAssay by The Scripps Research Institute Molecular Screening Center.
